Data published in PubChem BioAssay AID485284 (NMMLSC, 2010).
Entries with a potency or affinity are not part of this list.

Assay: loss of vesicle association with mouse CD8+ T cells – mouse 2C CD8+ T cells, flow cytometry, dose response (AID 485284);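 note: drosophila derived vesicles carrying Ld MHC with QL9 peptide plus B7-1 and ICAM-1; vesicle binding seen as anti-B7-1 PE fluorescence on CD8 gated cells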
Conditions: 2C mouse CD8+ T cell-exosome binding; at 45 µM (top of the series)

| SMILES | binding remaining, % of control [%] |
| --- | --- |
| CCCCN(C(=O)COC(=O)c1ccc(C=O)cc1)c1c(N)n(CCC)c(=O)[nH]c1=O | 50.1 |
| COc1ccc(/C=C2\SC(N3CCc4ccccc4C3)=NC2=O)cc1OC | 18.6 |
| O=C(Oc1ccc(C(=S)N2CCOCC2)cc1)c1ccc(F)cc1 | 63.3 |
| CC(=O)Nc1ccc(S(=O)(=O)NC2CCSc3ccccc32)cc1 (centres undefined) | 273 |
| Cc1cccc(C(=O)OCC(=O)NN2C(=O)NC3(CCC(C)CC3)C2=O)c1O (centres undefined) | 209 |
| Cn1c(=O)c2cc(S(=O)(=O)NCCC(=O)NC3CCCCCC3)ccc2n(C)c1=O | 83.7 |
| O=C(Cc1ccc2c(c1)OCCO2)Nc1cccc(S(=O)(=O)N2CCOCC2)c1 | 135 |
| CCOc1ccc(C(=O)NNC(=O)CN2C(=O)C3CC=CCC3C2=O)cc1OC (centres undefined) | 194 |
| CCOC(=O)c1ccc(NC(=O)CN2C(=O)NC3(CCCCCCC3)C2=O)cc1 | 44.2 |
| CCOc1ccc(CCNC(=O)CCS(=O)(=O)c2ccc(C)cc2)cc1OCC | 94 |
| COc1cc(CNCc2cccnc2)ccc1OCC(=O)NC1CCCCC1 | 128 |
| COc1ccc(C(=O)NNC(=O)CSc2nnnn2C)cc1 | 181 |
| COc1cc(F)c(C2=CC(=O)C[C@H](c3ccc(F)cc3)C2)cc1F | 108 |
| CCOc1ccc(CCNC(=O)c2cccc(-n3cnnn3)c2)cc1OCC | 164 |
| Cc1cc(=O)oc2c3c(cc(OCC(=O)NCc4ccncc4)c12)OC(C)(C)CC3 | 119 |
| CCOC(=O)c1sc(NC(=O)C2CC(=O)N(c3ccccc3OC)C2)nc1C (centres undefined) | 141 |
| Cc1cccc(OCC(=O)Nc2ccccc2C(=O)N2CCOCC2)c1 | 161 |

| SMILES | binding remaining, % of control [%] |
| --- | --- |
| COc1ccc2c(c1)-c1c(sn(-c3ccc(OC)c(OC)c3)c1=S)C(C)(C)N2 | 116 |
| Cc1c(C(=O)N(C)Cc2ccccc2)oc2ccc(S(=O)(=O)N3CCCC3)cc12 | 120 |
| CN(C)S(=O)(=O)N1CCN(S(=O)(=O)N(C)C)CC1 | 55.7 |
| COC(=O)c1ccc(OC(=O)CS(=O)c2ccccc2[N+](=O)[O-])cc1 (centres undefined) | 97.9 |
| O=C1N=C(N2CCOCC2)S/C1=C\c1cccs1 | 99.5 |
| O=C(NC1CCCCCC1)C1CCN(S(=O)(=O)c2ccccc2)CC1 | 137 |
| Cc1c(Cl)cccc1NC(=O)c1cc(C2CC2)on1 | 86 |
| CC1CCCN(CC(=O)NC(=O)NC2CCCCC2)C1 (centres undefined) | 109 |
| CCN(CC)S(=O)(=O)c1ccc2c3c(cccc13)C(=O)N2 | 56.2 |
| COc1ccc([C@H]2CC(=O)C=C(/C=C/c3ccccc3)C2)cc1 | 52.1 |
| Cc1cnc(C(=O)Nc2ccc(C)c(S(=O)(=O)N3CCCCC3)c2)cn1 | 114 |
| Cc1cccc(Nc2nc(-c3ccccn3)cs2)n1 | 69.7 |
| Cc1cc(N2CCN(C)CC2)nc2ccc(NC(=S)N3CCC4(CC3)OCCO4)cc12 | 147 |
| CC(C)(C)NC(=O)COc1ccc(CNCc2ccccn2)cc1 | 120 |
| CCOc1ccc(NC(=O)CN(C)C(=O)C2CC(=O)N(Cc3ccco3)C2)cc1OCC (centres undefined) | 145 |
| O=C1CCCc2sccc2N1 | 106 |
| Cc1ccc(S(=O)(=O)N2CCN(CCOc3c(Cl)cccc3Cl)CC2)cc1C | 100 |
